Test [1] is described as follows: A CellTox Green Cytotoxicity Assay to monitor cytotoxicity in HEK293 cells - 24 hour (AID 1224875). Further: nearly all actives have a fitted effect of over 45% in size. Further: potency means the concentration at half of the fitted maximal effect. On activity change: on the % scale 0 is the no-effect control and ±100 the full control effect. The settings on record: CellTox Green fluorescence; series mostly up to 76.8 µM. The method in brief:
(§1)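 Cells (HEK293, 600/well) and dye reagent are dispensed together. After 5 h at 37 C, 23 nL compound is pinned in. Plates stay at 37 C for 40 h with fluorescence read at 0h, 8h, 16h, 24h, 32h and 40h.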

The nature of test [2]: A CellTox Green Cytotoxicity Assay to monitor cytotoxicity in HepG2 cells - 16 hour (AID 1224876). Further: nearly all actives have a fitted effect of over 45% in size. Further: potency means the concentration at half of the fitted maximal effect. On cytotoxicity increase: on the % scale 0 is the no-effect control and ±100 the full control effect. The note with it: CellTox Green fluorescence; series mostly up to 76.8 µM. The method in brief: (§2)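 Cells and non-lytic dye reagent are dispensed together (600 HepG2 cells/well) and incubated 5 h before DMSO compound transfer. Kinetic fluorescence is then recorded in the same wells during 40 h at 37 C.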

Test [3] is described as follows: A CellTox Green Cytotoxicity Assay to monitor cytotoxicity in HepG2 cells - 24 hour (AID 1224878). Further: nearly all actives have a fitted effect of over 45% in size. Further: potency means the concentration at half of the fitted maximal effect. On Cytotoxicity: on the % scale 0 is the no-effect control and ±100 the full control effect. The note with it: CellTox Green fluorescence; series mostly up to 76.8 µM. The method in brief:
as §2

Test [4] in a line: A CellTox Green Cytotoxicity Assay to monitor cytotoxicity in HepG2 cells - 40 hour (AID 1224879). Further: nearly all actives have a fitted effect of over 40% in size. Further: potency means the concentration at half of the fitted maximal effect. On cytotoxicity increase: on the % scale 0 is the no-effect control and ±100 the full control effect. The settings on record: CellTox Green fluorescence; series mostly up to 76.8 µM. The method in brief: as §2
Test [5] can be described thus: qHTS RealTime-Glo MT Cell Viability Assay in HEK293 cells - 0 hour (AID 1224880). Further: top concentration of the series differs between compounds; on the % scale 0 is the no-effect control and ±100 the full control effect; nearly all actives have a fitted effect of over 45% in size. The settings on record: RealTime-Glo luminescence; series mostly up to 76.8 µM. The method in brief:
(§3)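 Real-time viability in HEK293: signal arises when living cells convert a prosubstrate for NanoLuc in the medium, so luminescence tracks viable cell number. Compound (23 nL, DMSO) added 5 h post-seeding; kinetic reads at 0–40 h, 37 C.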

A short description of test [6]: A CellTox Green Cytotoxicity Assay to monitor cytotoxicity in HEK293 cells - 32 hour (AID 1224881). Further: nearly all actives have a fitted effect of over 40% in size. Further: potency means the concentration at half of the fitted maximal effect. The note with it: CellTox Green fluorescence; series mostly up to 76.8 µM. The method in brief:
as §1

Test [7] can be described thus: A CellTox Green Cytotoxicity Assay to monitor cytotoxicity in HepG2 cells - 0 hour (AID 1224882). Further: on the % scale 0 is the no-effect control and ±100 the full control effect; nearly all actives have a fitted effect of over 35% in size. The note with it: CellTox Green fluorescence; series mostly up to 76.8 µM. The method in brief: as §2
A short description of test [8]: qHTS RealTime-Glo MT Cell Viability Assay in HepG2 cells - 32 hour (AID 1224877). Further: nearly all actives have a fitted effect of over 55% in size. Further: potency means the concentration at half of the fitted maximal effect. The note with it: RealTime-Glo luminescence; series mostly up to 76.8 µM. The method in brief: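 Compound treatment began 5 h after plating HepG2 cells (600/well) with NanoLuc luciferase and prosubstrate. Plates stayed at 37 C for 40 h; luminescence was captured at six time points, 0 h through 40 h.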

Test [9] in a line: qHTS RealTime-Glo MT Cell Viability Assay in HEK293 cells - 40 hour (AID 1224874). Further: potency means the concentration at half of the fitted maximal effect; nearly all actives have a fitted effect of over 50% in size. The settings on record: RealTime-Glo luminescence; max response: stronger effect = lower value. The method in brief:
as §3

Values joined by “and” are separate entries in the source; they are usually repeats but may differ in a detail not shown here. Equal values may be shown once. Inconclusive results are not listed. A structure can be active in one record and inactive in another. Active and inactive are the calls of the source. The call rests on the fitted dose curve; in most records, active means well fitted curve in the direction sought with a large enough effect in the repeat runs; inconclusive means weak or mixed curves; inactive means no such curve, though single readings can be large; an effect the other way counts as inactive or inconclusive.

Turning to `O=C(OC[C@H]1O[C@@H](OC(=O)c2cc(O)c(O)c(OC(=O)c3cc(O)c(O)c(O)c3)c2)[C@H](OC(=O)c2cc(O)c(O)c(OC(=O)c3cc(O)c(O)c(O)c3)c2)[C@@H](OC(=O)c2cc(O)c(O)c(OC(=O)c3cc(O)c(O)c(O)c3)c2)[C@@H]1OC(=O)c1cc(O)c(O)c(OC(=O)c2cc(O)c(O)c(O)c2)c1)c1cc(O)c(O)c(OC(=O)c2cc(O)c(O)c(O)c2)c1`, the activity change in test [1] is -38.6% [at 15.8 µM, stronger effect = higher value] (inactive). In addition, the results for the cytotoxicity increase in test [2], in test [4] and in test [6] were -47.1% [at 15.8 µM] (inactive), -56% [at 15.8 µM] (inactive) and -42.7% [at 15.8 µM] (inactive), respectively. The cytotoxicity in test [3] is -52.4% [at 15.8 µM] (inactive); in [7] it was -19.7% [at 15.8 µM] (inactive). Moreover, the activity change, negative = cytotoxicity in [5] is -3.48% [at 15.8 µM] (inactive).
For the compound `COc1ccc(CN2CCN(C(c3ccc(F)cc3)c3ccc(F)cc3)CC2)c(OC)c1OC`, the Potency result in test [1], in test [2], in test [3], in [5], in test [6] and in test [7] was “inactive” in each case. For the same compound, the Potency in test [4] is 10.7 µM (active).
On to `CCCCCCCCCOC(=O)c1ccc(O)cc1`, for which the Potency was 38.3 µM (active) in test [1]; 48.3 µM (active) in [2]; 48.3 µM (active) in test [3]; 48.3 µM (active) in test [4]; 38.3 µM (active) in test [6]. Also, the Potency result in [8], in test [5] and in [7] was “inactive” in each case.
As for `O=C(OCC(COC(=O)c1ccccc1)(COC(=O)c1ccccc1)COC(=O)c1ccccc1)c1ccccc1`, the Potency in test [9] was 48.9 µM (active). In addition, the Potency result in [2], in [8], in test [3], in [4], in [5] and in test [7] was “inactive” in each case.
In the case of `CC(C)(C)CC(C)(C)c1ccc(OCCOCC[N+](C)(C)Cc2ccccc2)cc1`, the Potency in [9] is 9.76 µM (active) and 8.49 µM (active); in [2] it was 48.9 µM (active) and 19 µM (active); in test [8], 34.6 µM (active) and 9.52 µM (active); in [3] it was 38.9 µM (active) and 15.1 µM (active); in test [4] it was 24.5 µM (active) and 10.7 µM (active); in [6] it was 38.9 µM (active) and 21.3 µM (active). Further, the Potency entry in test [7] was “inactive”.
For `OCc1c[nH]c2ccccc12`, the Potency result in test [2], in test [8], in [5] and in test [7] was “inactive” each time.
Turning to `CCN1/C(=C/C=C/c2sc3ccccc3[n+]2CC)Sc2ccccc21`, the Potency is 0.0585 µM (active) in test [9], 1.85 µM (active) in test [3], 1.17 µM (active) in test [4] and 10.4 µM (active) in test [6]. In addition, in [2], the cytotoxicity increase was -2.11% [at 15.8 µM] (inactive). Also, in test [5], the activity change, negative = cytotoxicity is -8.36% [at 15.8 µM] (inactive). Besides, the cytotoxicity in [7] is -4.71% [at 15.8 µM] (inactive).
Turning to `Nc1c2ccccc2nc2ccccc12`, the Potency in test [9] is 4.83 µM (active) and 2.39 µM (active); in test [8] it was 24.2 µM (active) and 10.7 µM (active); in test [3], 10.7 µM (active); in [4], 10.8 µM (active) and 10.7 µM (active); in test [6] it was 43.1 µM (active). Also, the Potency entry in test [5] and in test [7] was “inactive” throughout.
As to `C=CC(=O)OCC(CO)(COC(=O)C=C)COC(=O)C=C`, the Potency in test [9] was 3.48 µM (active); in [8], 12.3 µM (active) and 17.4 µM (active); in test [3], 9.81 µM (active); in test [4], 11 µM (active) and 24.5 µM (active); in test [6] it was 15.5 µM (active). For the same compound, the Potency entry in test [2], in test [5] and in test [7] was “inactive” throughout.
Take `On1ccccc1=S`: the Potency in test [2] was 1.93 µM (active); in [8], 0.485 µM (active); in [3], 0.432 µM (active); in [4], 0.385 µM (active); in [6], 1.22 µM (active). In addition, the Potency result in test [5] and in test [7] was “inactive” in each case.
Take `CC1=C(/C=C/C(C)=C/C=C/C(C)=C/C=O)C(C)(C)CCC1`: the Potency was 19.4 µM (active) in test [9], 38.7 µM (active) in test [1], 48.7 µM (active) in test [4] and 38.7 µM (active) in [6]. Also, the Potency result in [5] and in test [7] was “inactive” throughout.
As to `CCOc1nc2cccc(C(=O)OC(C)OC(=O)OC3CCCCC3)c2n1Cc1ccc(-c2ccccc2-c2nn[nH]n2)cc1` (stereo not given), the Potency was 34.6 µM (active) in [1], 43.6 µM (active) in test [3], 43.6 µM (active) in test [4] and 30.9 µM (active) in test [6].
Consider `CCCCCCCCCCCCCCCCCC[N+](C)(C)C`, for which the Potency in test [9] was 7.79 µM (active); in [1], 39 µM (active); in test [4], 49.1 µM (active); in test [6], 21.9 µM (active). Moreover, the Potency result in [5] and in test [7] was “inactive” in each case.
Consider `Cc1cc(CCN2CCN(c3nsc4ccccc34)CC2)cc2c1NC(=O)CC2(C)C`, for which the Potency in test [9] was 6.92 µM (active); in test [1], 49 µM (active); in test [8] it was 54.9 µM (active); in test [6], 49 µM (active). Further, the Potency result in [5] and in [7] was “inactive” in each case.
As for `Oc1ccc2c(c1)-c1ccccc1C2`, the Potency result in [8], in test [5] and in [7] was “inactive” in each case. The Potency in [3] and in [4] was 49 µM (active) in each case.
With `Oc1ccc(Cl)cc1Sc1cc(Cl)ccc1O`, the Potency is 19.5 µM (active) and 23.9 µM (active) in [9]; 43.6 µM (active) in [3]; 48.9 µM (active) and 26.8 µM (active) in [4]; 43.6 µM (active) and inactive in [6]. Further, the Potency entry in [2], in test [5] and in test [7] was “inactive” throughout.
As to `CNCc1cc(F)ccc1Oc1ccc(Cl)c(Cl)c1`, the Potency in test [9] is 43.6 µM (active); in [2], 54.9 µM (active); in test [8] it was 54.9 µM (active); in test [3] it was 49 µM (active); in test [4] it was 49 µM (active); in test [6] it was 49 µM (active). In addition, the Potency result in test [7] was “inactive”.
Consider `CC/C(=C(\c1ccc(O)cc1)c1ccc(OCCN(C)C)cc1)c1ccccc1`, for which the Potency was 49.1 µM (active) in test [1]; 61.8 µM (active) in test [8]; 55.1 µM (active) in test [3]; 55.1 µM (active) in [4]; 43.8 µM (active) in [6]. For the same compound, the Potency entry in test [5] and in [7] was “inactive” throughout.
`NC(=O)C1(N2CCCCC2)CCN(CCCN2c3ccccc3CCc3ccc(Cl)cc32)CC1`: the Potency in [8], in test [3] and in [4] was 23.9 µM (active) in each case. Also, the Potency result in test [5] and in test [7] was “inactive” each time.
Take `O=c1[nH]sc2cc(Cl)ccc12`: the Potency result in test [1], in [5], in [6] and in test [7] was “inactive” in each case.
Take `CCCCCCCCOc1ccccc1C(=O)Nc1ccc(C(=O)OCC[N+](C)(CC)CC)cc1`: the Potency in test [9] was 21.3 µM (active); in test [3] it was 26.8 µM (active); in test [4], 23.9 µM (active); in [6], 23.9 µM (active).
For `CC(C)(C)CC(C)(C)c1ccc(O)c(Cc2ccc(Cl)cc2Cl)c1`, the figures for the Potency in test [9], in test [1] and in test [6] were 23.9 µM (active), 26.8 µM (active) and 23.9 µM (active), respectively. Besides, the Potency result in test [5] and in test [7] was “inactive” throughout.

The values above are taken from PubChem BioAssay (Tox21).
